Drawing on PubChem BioAssay (Tox21), this text covers Potency for seven compounds.

Records with an inconclusive call do not appear. The source holds several records for some structures; these can differ, active in one and inactive in another. Activity calls are given as the source filed them. Unless noted, calls come from the whole dose curve.

Test [1] in a line: Nuclear factor erythroid 2-related factor 2/antioxidant responsive element (Nrf2/ARE) small molecule agonists: qHTS cell viability counter screen in human keratinocytes (AID 1919968; active = well fitted curve in the direction sought with a large enough effect in the repeat runs; an effect the other way counts as inactive or inconclusive; note: nearly all actives have a fitted effect of over 55% in size; note: potency is the fitted concentration of half-maximal effect). In short, it runs like this: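 Cells of the KeratinoSens line were plated at 1,500 per well and left for 5 h before compound transfer from DMSO stocks. After a 23 h incubation (37 C, 5% CO2), CellTiter-Fluor was added. Signal was taken as fluorescence intensity 1 h later.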
(In qHTS, concentration-response curves come from the screen itself.)

Test [2] is described as follows: Nuclear factor erythroid 2-related factor 2/antioxidant responsive element (Nrf2/ARE) small molecule agonists: luciferase reporter gene qHTS assay in human keratinocytes (AID 1919969). Note: nearly all actives have a fitted effect of over 35% in size. Note: potency is the fitted concentration of half-maximal effect.
In test [3] the target is Gonadotropin-releasing hormone receptor (Homo sapiens) (UniProt P30968). Put plainly: Human gonadotropin-releasing hormone receptor (GnRHR) small molecule agonists, calcium flux assay in GnRHR-HEK293 cells (AID 1920063). Note: nearly all actives have a fitted effect of over 35% in size. In short, it runs like this:
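Compounds dissolved in DMSO are pin-transferred onto dye-loaded GnRHR-HEK293 cells, which were seeded 18 h before at 37 C/5% CO2. Calcium signal is read as fluorescence intensity at 1 s intervals for 3 min.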
In general terms: Calcium assays in cells follow changes in intracellular calcium, usually with a dye or a luminescent sensor.

For test [4], the target named is KiSS-1 receptor (Homo sapiens) (UniProt Q969F8). Briefly: Human kisspeptin (KISS1R) small molecule agonists, calcium flux assay in KISS1R-HEK293 cells (AID 1920064; active = well fitted curve in the direction sought with a large enough effect in the repeat runs; an effect the other way counts as inactive or inconclusive). A digest of the protocol:
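Cell line: HEK293, stable human KISS1R. Dye loading 1 h at 37 C after 18 h culture. Read: kinetic fluorescence, 480/540 nm, 3 min at 1 s intervals.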

Test [5] can be described thus: G protein-coupled receptor (GPCR) small molecule agonists, calcium flux assay: HEK293 wild type cell line counter screen (AID 1920065). A digest of the protocol:
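Tox21 10K compounds, 15 concentrations each in triplicate, pin-transferred in DMSO onto dye-loaded cells; kinetic read at 480/540 nm for 3 min, 1 s intervals.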

A short description of test [6]: p53 small molecule agonists, cell-based qHTS assay with human liver microsomes: qHTS cell viability counter screen (AID 1963579). Note: nearly all actives have a fitted effect of over 45% in size. A digest of the protocol: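 p53RE-bla cells (4,000/well) were pre-incubated 5 h at 37 C, then given compounds in DMSO plus human liver microsomes (0.5 mg/mL final) and NADPH (0.5 mg/mL final) for 16 h at 37 C. Viability was read by CellTiter-Glo luminescence.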

The nature of test [7]: p53 small molecule agonists, cell-based qHTS assay with rat liver microsomes: qHTS cell viability counter screen (AID 1963580). Note: nearly all actives have a fitted effect of over 45% in size. Note: potency is the fitted concentration of half-maximal effect. A digest of the protocol:
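Luminescent ATP readout (CellTiter-Glo, 30 min at room temperature) reports viability of p53RE-bla HCT-116 cells after 16 h at 37 C with test compounds under metabolic activation by rat liver microsomes and NADPH at 0.5 mg/mL final each.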

The nature of test [8]: p53 small molecule agonists, cell-based qHTS assay: qHTS cell viability counter screen (AID 1963581). Note: nearly all actives have a fitted effect of over 45% in size. In short, it runs like this:
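ATP content measured by luminescence in HCT-116 p53RE-bla cells treated 16 h at 37 C, same wells as the reporter screen.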

The target in test [9] is 5-hydroxytryptamine receptor 2A (Homo sapiens) (UniProt P28223). Briefly: 5-hydroxytryptamine receptor 2A (HTR2A) small molecule antagonists, cell-based qHTS assay (AID 1963586). Note: nearly all actives have a fitted effect of over 45% in size. In short, it runs like this: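 CHO cells stably expressing human HTR2A were plated for 18 h at 37 C, then loaded with calcium dye for 1 h. Compounds were preincubated 5 min at room temperature before DOI (4 nM solution) was added. Kinetic fluorescence was read for 3 min.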

For test [10] the target is unchanged. Put plainly: 5-hydroxytryptamine receptor 2A (HTR2A) small molecule agonists, cell-based qHTS assay (AID 1963587). Note: nearly all actives have a fitted effect of over 30% in size. A digest of the protocol: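 HTR2A-CHO cells, plated 18 h at 37 C/5% CO2, dye-loaded 1 h at 37 C; compounds in DMSO added by pin tool (agonist mode). Intracellular calcium flux read as kinetic fluorescence on FDSS over 2 min at 1 s intervals.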
Test [11] addresses Muscarinic acetylcholine receptor M1 (Homo sapiens) (UniProt P11229). Briefly: Cholinergic receptor muscarinic 1 (CHRM1) small molecule antagonists, cell-based qHTS assay (AID 1963588). Note: nearly all actives have a fitted effect of over 40% in size. A digest of the protocol: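 Compounds were tested at 15 concentrations in three independent runs. Dye-loaded CHRM1-CHO cells were exposed 5 min at room temperature before stimulation by acetylcholine added at 50nM. Intracellular calcium was read kinetically on FDSS for 3 min.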

Test [12] has the same target. Briefly: Cholinergic receptor muscarinic 1 (CHRM1) small molecule agonists, cell-based qHTS assay (AID 1963589). Note: nearly all actives have a fitted effect of over 35% in size. A digest of the protocol: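 Homogeneous fluorescence calcium flux, agonist mode. Human M1-expressing CHO cells; compound dosed at 15 concentrations, three independent runs; signal sampled every 1 sec.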
Test [13] is described as follows: cAMP Responsive Elements (CRE) small molecule agonists, cell-based qHTS assay (AID 1963590). In short, it runs like this: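 HEK 293T cells stably bearing CRE-bla were plated at 2,000 cells per well and rested 18 h. Compounds, positive controls or DMSO were added for 3 h at 37 C. LiveBLAzer B/G substrate was then loaded for 2 h at room temperature.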
The target of test [14] is Beta-2 adrenergic receptor (Homo sapiens) (UniProt P07550). Briefly: Adrenergic beta2 receptor (ADRB2) small molecule antagonists, cell-based qHTS assay (AID 1963592). Note: nearly all actives have a fitted effect of over 50% in size. Note: potency is the fitted concentration of half-maximal effect. In short, it runs like this:
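Assay format: CHO-ADRB2 cells, 18-20hr seeding at 37C/5% CO2, then compound plus 1nM isoproterenol agonist mix for 0.5hr RT. Homogeneous time-resolved fluorescence cAMP detection after 1hr, expressed as 665/615 nm ratio.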

Test [15] has the same target. Put plainly: Adrenergic beta2 receptor (ADRB2) small molecule agonists, cell-based qHTS assay (AID 1963593).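 Note: CHO cells stably overexpressing human ADRB2.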 In short, it runs like this:
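CHO cells stably over-expressing ADRB2 were plated overnight at 37C, then dosed with compounds plus a stimulation mix containing 100uM IBMX and 25uM Ro-20-1724 for 0.5hr at room temperature. cAMP was measured by HTRF competition, 1hr.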

Test [16] concerns the target D(2) dopamine receptor (Homo sapiens) (UniProt P14416). Put plainly: Dopamine D2 receptor (DRD2) small molecule agonists, cell-based qHTS assay (AID 1963594). Note: nearly all actives have a fitted effect of over 35% in size. A digest of the protocol:
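HEK293 cells stably expressing DRD2 were cultured 24 h at 37 C, then given Ro20-1724 (0.1 mM final) and compounds for 10 min at room temperature. NKH477 (200nM) was then added for 30 min. cAMP was read by HTRF.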

The nature of test [17]: p53 small molecule agonists, cell-based qHTS assay with rat liver microsomes (AID 1963578). A digest of the protocol:
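p53RE-bla cells were exposed to compounds together with rat liver microsomes (0.5 mg/mL final) and NADPH (0.5 mg/mL final) for 16 h at 37 C, then read by LiveBLAzer beta-lactamase fluorescence after 2 h at room temperature.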

Test [18] in a line: p53 small molecule agonists, cell-based qHTS assay (AID 1963582; active = well fitted activation curve with a large enough effect in the signal ratio in the repeat runs, not every such curve was filed as active; the % refers to the signal ratio). In short, it runs like this: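 16 h compound exposure (37 C) of p53 response element–bla cells, preceded by 5 h recovery at 37 C/5% CO2; read-out via LiveBLAzer B/G FRET substrate, 2 h RT, fluorescence intensity.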
Test [19] is described as follows: cAMP Responsive Elements (CRE) small molecule antagonists, cell-based qHTS assay (AID 1963591; active = well fitted inhibition curve with a large enough effect in the signal ratio in the repeat runs, not every such curve was filed as active; the % refers to the signal ratio). In short, it runs like this: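 First, CRE-bla HEK293T cells settled 18 h at 37 C. Next, compound and 0.25 uM final NKH477 were applied for 3 h. Last, LiveBLAzer B/G substrate was loaded for 2 h at room temperature.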
The target in test [20] is D(2) dopamine receptor (Homo sapiens) (UniProt P14416). Briefly: Dopamine D2 receptor (DRD2) small molecule antagonists, cell-based qHTS assay (AID 1963595; active = well fitted inhibition curve with a large enough effect in the signal ratio in the repeat runs, with a control signal flat; the % refers to the signal ratio). In short, it runs like this: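 Readout: HTRF cAMP, cAMP-d2 competing with cellular cAMP for anti-cAMP cryptate, read after 1 h. Cells: DRD2-HEK293. Conditions: 0.1 mM Ro20-1724, 12 nM quinpirole, 200 nM NKH477, 30 min RT.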
Sequence of D(2) dopamine receptor (Homo sapiens) (P14416 whole entry, looked up): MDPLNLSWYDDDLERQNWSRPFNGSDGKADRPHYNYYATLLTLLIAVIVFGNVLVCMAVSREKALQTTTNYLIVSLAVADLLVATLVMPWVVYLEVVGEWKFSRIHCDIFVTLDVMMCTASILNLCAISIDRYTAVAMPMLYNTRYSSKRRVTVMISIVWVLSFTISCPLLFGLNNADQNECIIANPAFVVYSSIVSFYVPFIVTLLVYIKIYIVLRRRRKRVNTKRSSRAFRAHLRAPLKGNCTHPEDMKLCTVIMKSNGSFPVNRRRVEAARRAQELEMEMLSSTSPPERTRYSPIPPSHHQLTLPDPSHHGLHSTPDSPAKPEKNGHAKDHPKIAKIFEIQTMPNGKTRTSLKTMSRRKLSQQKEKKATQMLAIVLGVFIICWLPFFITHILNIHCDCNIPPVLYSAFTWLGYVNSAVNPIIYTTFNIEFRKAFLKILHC

Sequence of Gonadotropin-releasing hormone receptor (Homo sapiens) (P30968 whole entry, looked up): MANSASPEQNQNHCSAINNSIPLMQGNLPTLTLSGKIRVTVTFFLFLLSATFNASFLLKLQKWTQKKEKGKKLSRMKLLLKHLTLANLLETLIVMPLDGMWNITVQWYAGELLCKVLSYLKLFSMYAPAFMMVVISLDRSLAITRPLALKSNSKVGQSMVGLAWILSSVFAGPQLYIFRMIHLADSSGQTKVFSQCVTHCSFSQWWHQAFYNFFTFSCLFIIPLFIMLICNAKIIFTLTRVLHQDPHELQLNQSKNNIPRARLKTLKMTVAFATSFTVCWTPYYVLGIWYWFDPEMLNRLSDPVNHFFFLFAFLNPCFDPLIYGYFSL
Sequence of Muscarinic acetylcholine receptor M1 (Homo sapiens) (P11229 whole entry, looked up): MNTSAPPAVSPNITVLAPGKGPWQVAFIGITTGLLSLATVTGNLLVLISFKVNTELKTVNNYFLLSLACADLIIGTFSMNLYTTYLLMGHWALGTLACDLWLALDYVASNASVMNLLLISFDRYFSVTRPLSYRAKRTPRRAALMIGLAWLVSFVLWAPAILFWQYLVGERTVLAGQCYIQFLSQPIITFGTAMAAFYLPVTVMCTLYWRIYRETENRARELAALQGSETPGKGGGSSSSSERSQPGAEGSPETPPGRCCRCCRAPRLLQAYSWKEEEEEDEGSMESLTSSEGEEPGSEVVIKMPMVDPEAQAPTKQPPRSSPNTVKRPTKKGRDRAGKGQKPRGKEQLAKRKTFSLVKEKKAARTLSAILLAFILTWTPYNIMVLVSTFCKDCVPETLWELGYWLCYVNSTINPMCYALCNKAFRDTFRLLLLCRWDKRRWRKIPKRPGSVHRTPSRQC
Sequence of KiSS-1 receptor (Homo sapiens) (Q969F8 whole entry, looked up): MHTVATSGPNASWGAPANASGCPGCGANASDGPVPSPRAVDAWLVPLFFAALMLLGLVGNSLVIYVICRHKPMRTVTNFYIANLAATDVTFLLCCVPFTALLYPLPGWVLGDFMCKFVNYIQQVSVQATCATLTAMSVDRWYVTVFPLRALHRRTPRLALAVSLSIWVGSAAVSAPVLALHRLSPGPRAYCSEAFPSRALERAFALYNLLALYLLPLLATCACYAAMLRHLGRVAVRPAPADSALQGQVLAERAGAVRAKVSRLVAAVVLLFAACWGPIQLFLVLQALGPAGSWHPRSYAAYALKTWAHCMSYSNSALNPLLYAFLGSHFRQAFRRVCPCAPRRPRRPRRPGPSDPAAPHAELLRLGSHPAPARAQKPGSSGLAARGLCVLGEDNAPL
Sequence of Beta-2 adrenergic receptor (Homo sapiens) (P07550 whole entry, looked up): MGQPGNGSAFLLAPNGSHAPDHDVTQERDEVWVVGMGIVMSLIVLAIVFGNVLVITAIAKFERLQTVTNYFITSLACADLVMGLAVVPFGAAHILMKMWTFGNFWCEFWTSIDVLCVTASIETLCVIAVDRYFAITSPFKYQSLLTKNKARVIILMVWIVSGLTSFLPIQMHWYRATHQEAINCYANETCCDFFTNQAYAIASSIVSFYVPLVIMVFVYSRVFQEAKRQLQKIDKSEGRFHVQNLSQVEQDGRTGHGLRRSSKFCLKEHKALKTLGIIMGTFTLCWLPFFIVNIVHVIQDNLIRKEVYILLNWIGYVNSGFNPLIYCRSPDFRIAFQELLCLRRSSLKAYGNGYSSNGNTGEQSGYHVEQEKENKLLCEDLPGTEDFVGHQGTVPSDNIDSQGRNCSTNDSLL
Sequence of 5-hydroxytryptamine receptor 2A (Homo sapiens) (P28223 whole entry, looked up): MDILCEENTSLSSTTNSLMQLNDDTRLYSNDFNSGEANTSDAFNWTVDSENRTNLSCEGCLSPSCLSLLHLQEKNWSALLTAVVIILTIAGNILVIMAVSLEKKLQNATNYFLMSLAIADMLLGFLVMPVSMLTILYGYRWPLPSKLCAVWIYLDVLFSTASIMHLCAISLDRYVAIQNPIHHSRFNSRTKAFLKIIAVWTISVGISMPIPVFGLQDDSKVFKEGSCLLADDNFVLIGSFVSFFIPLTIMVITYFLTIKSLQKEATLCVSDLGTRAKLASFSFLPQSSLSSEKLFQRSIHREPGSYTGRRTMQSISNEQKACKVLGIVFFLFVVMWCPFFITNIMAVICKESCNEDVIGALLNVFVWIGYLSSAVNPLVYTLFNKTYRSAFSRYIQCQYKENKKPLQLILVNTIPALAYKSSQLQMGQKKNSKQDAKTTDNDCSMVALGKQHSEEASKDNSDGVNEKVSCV

For `CCOP(=S)(OCC)O/N=C(\C#N)c1ccccc1`, the Potency entry in test [1], in [2], in test [3], in test [4], in [5] and in test [6] was “inactive” each time. Besides, the Potency entry in [7], in test [8], in [9], in test [10], in [11] and in [12] was “inactive” each time. Also, the Potency entry in [13], in test [14], in test [15] and in test [16] was “inactive” throughout.

As to `Clc1cccc(C(Cl)(Cl)Cl)n1`, the Potency entry in test [1], in test [2], in [3], in test [4], in test [5] and in test [17] was “inactive” each time. Further, the Potency entry in test [6], in [7], in test [8], in test [18], in test [9] and in [10] was “inactive” throughout. In addition, the Potency entry in test [11], in test [12], in test [13], in test [19], in test [14] and in [15] was “inactive” in each case. Besides, the Potency entry in test [16] and in test [20] was “inactive” throughout.

With `O=C(O)CC[N+](=O)[O-]`, the Potency result in test [1], in test [2], in test [3], in test [4], in test [5] and in test [6] was “inactive” in each case. Also, the Potency result in test [18], in test [9], in test [10], in test [11], in [12] and in test [13] was “inactive” throughout. For the same compound, the Potency entry in [19], in test [14], in test [15], in test [16] and in test [20] was “inactive” throughout.

In the case of `COC(=O)Cc1ccccc1`, the Potency result in test [1], in test [2], in test [3], in test [4], in [5] and in [17] was “inactive” in each case. The Potency result in [6], in test [7], in test [8], in test [18], in test [9] and in test [10] was “inactive” throughout. Moreover, the Potency entry in test [11], in [12], in [13], in [19], in test [14] and in [15] was “inactive” in each case. In addition, the Potency entry in test [16] and in test [20] was “inactive” each time.

In the case of `Oc1ccc(-c2ccccc2)cc1`, the Potency result in test [1], in test [3], in test [4], in test [5], in [6] and in [8] was “inactive” in each case. The Potency entry in [18], in test [9], in test [10], in test [11], in test [12] and in [13] was “inactive” each time. Further, the Potency entry in [19] and in test [20] was “inactive” in each case. The Potency is 61.1 µM (active) in test [2]; 60.3 µM (active) and inactive in [14].

In the case of `CC(=[OH+])/C=C(/C)[O-].CC(=[OH+])/C=C(\C)[O-].CC(=[OH+])/C=C(\C)[O-].[Al]`, the Potency result in test [1], in [2], in [3], in [4], in test [5] and in [6] was “inactive” throughout. Moreover, the Potency result in [7], in test [8], in test [18], in test [10], in test [11] and in test [12] was “inactive” each time. Besides, the Potency entry in test [13], in test [19], in test [14], in test [16] and in [20] was “inactive” each time.

On to `CCC[N+](=O)[O-]`, for which the Potency was 2.68 µM (active) and inactive in test [1]; 44.9 µM (active) and inactive in test [7]. For the same compound, the Potency entry in [2], in test [3], in [4], in [5], in [17] and in test [6] was “inactive” throughout. The Potency entry in test [8], in test [18], in [9], in [10], in test [11] and in test [12] was “inactive” in each case. The Potency result in test [13], in test [19], in test [14], in test [15], in test [16] and in test [20] was “inactive” each time.
